Results filed as inconclusive are left out. Entries that show only a call come without a potency. Calls of active or inactive are those of the source. The call rests on the fitted dose curve; in most records, active means well fitted inhibition curve with a large enough effect; inconclusive means small, poorly fitted or top-dose-only effect, or effect the other way; inactive means flat fitted curve, though single readings scatter.
Potency means the concentration at half of the fitted maximal effect.

A short description of the assay: qHTS for Inhibitors of Plasmodium falciparum (GB4) proliferation (AID 504315). Further: nearly all actives have a fitted effect of over 50% in size. The following applies: P. falciparum GB4 in erythrocytes, SYBR Green DNA, 72 h; series mostly up to 6.7 µM. An outline of the steps:
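Erythrocytes infected with P. falciparum line (0.3% parasitemia, 2.5% hematocrit final) incubated with compounds 72 h at 37 °C, 5% CO2; SYBR Green lysis buffer added, fluorescence read next day. Normalized to 0.29 uM artemisinin and DMSO.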
On the technique in general: qHTS replaces the single test concentration by a dilution series.
Turning to `COC(=O)[C@H](C=C[C@H](C)Cc1cc(Br)cc(OCc2ccccc2)c1OC)OCc1ccccc1`, the Potency result was “inactive”.

For `COC(=O)C1=C(C(=O)OC)[C@@H]2N(C)c3ccc(OC)cc3[C@@]23C[C@@H](C(=O)OC)N(C(=O)c2ccco2)C3=N1`, the Potency result is “inactive”.

As for `CCOC(=O)OC[C@H]1O[C@H](C#Cc2ccc(C(C)(C)C)cc2)C=C[C@H]1OC(=O)OCC`, the Potency is 1690 nM (active).

Turning to `CCCCCCCC=CC1=CC2(C)CC1(C)C(CCCCCCC)CC2=O` (centres undefined), the Potency result is “inactive”.

On to `Cc1cc(F)ccc1O[C@H]1C=C[C@@H](c2ccc3c(c2)OCO3)O[C@H]1CO`, for which the Potency result was “inactive”.

As for `C=CCN=C1NC(CCc2ccccc2)C(C(=O)OC)=C(C)N1CC` (centres undefined), the Potency result was “inactive”.

Take `COc1ccc(COC(=O)NN=C2C[C@@H](O)[C@@H](O)[C@@H]3[C@H]4C(=O)N([C@@H](C)c5ccccc5)C(=O)[C@@H]4CC[C@H]23)cc1`: the Potency entry is “inactive”.

`COC(=O)N[C@@H](c1ccco1)C(C(C)=O)C(=O)OC` (some centres undefined): the Potency entry is “inactive”.

With `COc1ccc(OC[C@@H]2CC3[C@@H](CC[C@@H](C)[C@H]3c3ccc(Br)cc3)C(=O)O2)cc1` (some centres undefined), the Potency entry was “inactive”.

Turning to `COC(=O)N1C2=C(c3ccccc3[C@@H]1CC(=O)O)[C@@H]1O[C@@H](C2)c2ccccc21`, the Potency entry was “inactive”.

As to `C=C=CCCN1C(=O)NC(c2ccccc2)C(C(=O)OC)=C1C` (centres undefined), the Potency entry is “inactive”.

In the case of `COC(=O)c1ccccc1C[C@]1(C(=O)OC)C=C[C@H](C)[C@@H](c2ccccc2)N1C(=O)C(F)(F)F`, the Potency entry is “inactive”.

Turning to `COc1ccc(O[C@H]2C=C[C@@H](c3ccccc3)O[C@H]2CON=C2c3cc(OC)ccc3O[C@H](c3cccc(OC)c3)[C@H]2O)cc1`, the Potency entry is “inactive”.

Turning to `N#CCCCSc1nnnn1-c1cc(C(F)(F)F)cc(C(F)(F)F)c1`, the Potency entry is “inactive”.

As for `CC(=O)OC[C@H]1O[C@H](CC=NO[C@H](C)CN2CCCCc3nc(C)c(C)cc32)C=C[C@@H]1OC(C)=O`, the Potency entry is “inactive”.

With `COC1=C[C@H](C(=O)NCCOC(C)=O)[C@H](C)[C@@H](c2ccccc2)CC1=O`, the Potency result is “inactive”.

Turning to `COC1=C[C@H](C(=O)NCCOC(C)=O)[C@@]2(C)Cc3ccccc3[C@@H]2CC1=O`, the Potency entry was “inactive”.

As for `COc1ccc([C@]23Cc4ccccc4[C@H](O2)c2c(c4ccc(OC)cc4oc2=O)O3)cc1`, the Potency was 1900 nM (active).

Take `CC(=O)C1=C(C)N(Cc2ccccc2)C(=O)NC1c1ccco1` (centres undefined): the Potency entry was “inactive”.

With `C=CC[C@@H]1C=C[C@H](ON=C(C)CCN2CCCc3nc(C)c(C)cc32)[C@H](CO)O1`, the Potency is 1900 nM (active).

Take `COCCN1C(=O)C2=C(C1=O)C1N(C)c3ccccc3[C@@]13C[C@@H](CO)N(S(=O)(=O)c1ccc(OC)cc1)C3=N2` (some centres undefined): the Potency result was “inactive”.

On to `COC(=O)CC=C1c2ccccc2OC[C@@H](OC)[C@H]1C`, for which the Potency entry was “inactive”.

With `CCCC[C@]12Cc3cc(OC)c(OC)cc3[C@H](O1)C1=C(CC3(CCCCC3)OC1=O)O2`, the Potency entry was “inactive”.

As to `COC(=O)CC=C[C@H](C)[C@@H](NC(=O)C(F)(F)F)c1ccccc1Br`, the Potency entry was “inactive”.

Take `CC(C)(C)Nc1oc(-c2ccccc2)nc1-c1ccccc1`: the Potency result was “inactive”.

`CCN1C(=O)N[C@@H](c2cccc(C(F)(F)F)c2)[C@H](C(C)=O)[C@H]1C`: the Potency entry is “inactive”.

In the case of `COCCN1C(=O)NC(CCc2ccccc2)C(C(=O)OC)=C1C` (centres undefined), the Potency entry is “inactive”.

For the compound `C[C@@H]1CC[C@H]2C(=O)O[C@H](COc3ccc(C(C)(C)C)cc3)CN2[C@@H]1c1ccc(Br)cc1`, the Potency entry was “inactive”.

On to `COC(=O)C1=C(C(=O)OC)[C@@H]2Nc3ccccc3[C@@]23C[C@@H](C(=O)OC)N(C(=O)Nc2ccc(C(F)(F)F)cc2)C3=N1`, for which the Potency result was “inactive”.

With `C=CCN=C1NC(c2cccc(F)c2)C(C(=O)OC)=C(C)N1Cc1ccccc1` (centres undefined), the Potency result was “inactive”.

With `CC(C)CON=C1C[C@@H](O)[C@@H](O)[C@@H]2[C@H]3C(=O)N(C[C@@H]4CCCO4)C(=O)[C@@H]3CC[C@@H]12`, the Potency entry was “inactive”.

For the compound `O=C(C=NO)NCCCCNC(=O)C=NO`, the Potency entry was “inactive”.

In the case of `CC(=O)C1=C(C)N(Cc2ccccc2)C(=O)NC1c1cccc(F)c1` (centres undefined), the Potency entry was “inactive”.

In the case of `COc1ccc(O[C@H]2C=C[C@@H](c3ccccc3)O[C@H]2COC(=O)CCC(C)=NO[C@@H]2O[C@H](COC(C)=O)[C@@H](OC(C)=O)[C@H](OC(C)=O)[C@@H]2OC(C)=O)cc1`, the Potency entry was “inactive”.

Consider `CC(=O)C1=C(C)N(CC#C[Si](C)(C)C)C(=O)N(C(C)=O)C1c1ccccc1` (centres undefined), for which the Potency entry was “inactive”.

In the case of `COC(=O)c1ccc(CN2C(=O)[C@]3(OCCC=C[C@@H]3C)c3ccccc32)cc1`, the Potency result was “inactive”.

Turning to `COc1cc(C(CC2=CCCCC2)NC(=O)C(F)(F)F)cc(OC)c1OC` (centres undefined), the Potency entry was “inactive”.

In the case of `C[C@H]1Cc2c(-c3ccccc3)nc3c(c2CO1)CN(C(=O)Nc1cccc(C#N)c1)CC3`, the Potency entry was “inactive”.

In the case of `CCCNC(=O)OC[C@H]1O[C@H](CCON=C(C)CCN2CCCc3nc(C)c(C)cc32)C=C[C@H]1Oc1ccc(OC)cc1`, the Potency is 1900 nM (active).
